Reference: PMC11062922 (Nature Chemical Biology, 2023)

Test system: RAB14
Design: species or system human, MV4-11 + K-562 + COLO205 + SK-N-BE2 + OVCAR-8
Conditions: read-out: apparent Kd; compound concentrations: 100 nM and 1000 nM (sheet 'Samples'), CATDS: 3.92328124697153E-2; n = 1

**Q.** For COc1ccc(Nc2nccc(NCCNC(=O)Nc3cc(C)ccc3C)n2)cc1 [GSK1379899A], which potency estimated from few doses is on record?
**A.** 2280 nM
